Reference: PubChem BioAssay (NCI)
About 83,000 compounds went through this panel and 20% of them were active in at least one assay; those are over-represented in the sample as a whole.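 96-well plates, one dose, 48 hours. Percent growth reported; active if below 10.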 A number with no mark means an inactive call. The source made the active and inactive calls.

Key:
Assay in all cases: NCI-60 one-dose screen, 48 h (100 = growth as untreated, 0 = no growth, -100 = all killed)
Settings in all cases: 10 µM unless noted
RPMI-8226 leukemia = test system: RPMI-8226 leukemia
OVCAR-8 ovarian = test system: OVCAR-8 ovarian
OVCAR-5 ovarian = test system: OVCAR-5 ovarian
OVCAR-4 ovarian = test system: OVCAR-4 ovarian
SK-OV-3 ovarian = test system: SK-OV-3 ovarian
IGROV1 ovarian = test system: IGROV1 ovarian
OVCAR-3 ovarian = test system: OVCAR-3 ovarian
HS 578T breast = test system: HS 578T breast
NCI/ADR-RES ovarian = test system: NCI/ADR-RES ovarian
T-47D breast = test system: T-47D breast
BT-549 breast = test system: BT-549 breast
MDA-MB-435 melanoma = test system: MDA-MB-435 melanoma
SW-620 colon = test system: SW-620 colon
MCF7 breast = test system: MCF7 breast
HCT-116 colon = test system: HCT-116 colon
HCC-2998 colon = test system: HCC-2998 colon
KM12 colon = test system: KM12 colon

SMILES	growth (RPMI-8226 leukemia)	growth (OVCAR-8 ovarian)	growth (OVCAR-5 ovarian)	growth (OVCAR-4 ovarian)	growth (SK-OV-3 ovarian)	growth (IGROV1 ovarian)	growth (OVCAR-3 ovarian)	growth (HS 578T breast)	growth (NCI/ADR-RES ovarian)	growth (T-47D breast)	growth (BT-549 breast)	growth (MDA-MB-435 melanoma)	growth (SW-620 colon)	growth (MCF7 breast)	growth (HCT-116 colon)	growth (HCC-2998 colon)	growth (KM12 colon)
Nc1cc(-c2c[nH]c3ccc(Cl)cc23)nc2cc(-c3c[nH]c4ccc(Cl)cc34)nn12	59.4%	70.7%	59.7%	58.6%	119%	41.7%	75.9%	74.3%	60.4%	51.6%	87.5%	57.7%	15.7%	14.4%	27.7%	20.1%	12.7%
OC1CCc2c(-c3ccc4ncnc(N5CCc6cc(F)c(Cl)cc65)c4c3)cncc21 (centres undefined)	15.9%	52.9%	46.6%	56.1%	58.1%	-13.2% (active)	37.6%	27.8%	51.1%	7.03% (active)	46.5%	62.7%	85.1%	23.4%	66.9%	72.1%	66.2%
Clc1ccc2c(NCCCN3CCOCC3)c3oc4ccc(Cl)cc4c3nc2c1	67.8%	35.6%	47.4%	87.4%	89.3%	42.9%	104%	84%	42.5%	91.4%	81.3%	69.6%	27.5%	22.2%	23.4%	10%	48.4%
COc1ccc(-c2nc3ccc(-c4nnc(SCC(=O)Nc5ccc(C(=O)/C=C/c6ccc(Cl)cc6)cc5)o4)cc3[nH]2)cc1OC	75.5%	106%	95.2%	108%	111%	91.9%	116%	96%	108%	89.4%	106%	106%	105%	75.9%	101%	124%	–
CN(C)CCCNc1c2ccc(Cl)cc2nc2c1oc1ccc(Cl)cc12	-27.2% (active)	-78.6% (active)	-7.04% (active)	0.544% (active)	60.5%	-64.3% (active)	-52.6% (active)	60.9%	2.92% (active)	84.4%	79.9%	-74.3% (active)	-79% (active)	-76.4% (active)	-93.7% (active)	-85.1% (active)	–
CN(C)CCCOc1c2ccc(Cl)cc2nc2c1oc1ccccc12	-22.1% (active)	-17.8% (active)	4.62% (active)	1.72% (active)	-8.76% (active)	-8.93% (active)	-10.4% (active)	5.22% (active)	3.15% (active)	13.5%	8.05% (active)	-51.9% (active)	9.59% (active)	-18.6% (active)	1.47% (active)	-58.1% (active)	–
NS(=O)(=O)c1cccc(Nc2nc(SCC(=O)c3ccc(Br)cc3)nc3ccccc23)c1	46.1%	39.5%	115%	43.6%	90.1%	85.4%	44%	59.6%	82.8%	31.9%	-40.8% (active)	75.3%	63.7%	32.4%	38.9%	86.1%	69.7%
CN(C)c1ccc(/C=C2\Cc3c(F)ccc(Br)c3C2=O)cc1	93.1%	96.5%	107%	35.9%	97.7%	56.5%	101%	92.2%	91%	54.2%	117%	92.7%	89.9%	39.8%	98.5%	104%	93.1%
COc1cc(/C=C/C(=O)c2ccc(Cl)cc2)ccc1Oc1nc(NCCO)nc(N2CCOCC2)n1	65.4%	104%	102%	114%	96.6%	99%	116%	84%	105%	86.1%	100%	109%	72.4%	67%	93.1%	100%	106%
COc1ccc(-c2nc3ccc(-c4nnc(SCC(=O)Nc5ccc(C(=O)/C=C/c6ccccc6)cc5)o4)cc3[nH]2)cc1OC	64%	104%	99.4%	109%	117%	96.4%	114%	96.1%	110%	86.9%	94.1%	106%	104%	78.3%	89.7%	123%	99%
O=[N+]([O-])c1ccc(O)c2ncccc12	22.1%	16.9%	40.1%	40.8%	58.7%	23.6%	11.4%	47.3%	15.5%	25.9%	61.4%	40%	25.7%	9.13% (active)	21.4%	44.5%	22.2%
COc1cccc(N2CCN(c3ncnc4c3[nH]c3ccc(F)cc34)C[C@@H]2C)c1	-34.7% (active)	-96.7% (active)	0.0989% (active)	-56.5% (active)	-3.28% (active)	-30.2% (active)	-7.65% (active)	-18.7% (active)	7.77% (active)	-52.6% (active)	-97% (active)	-75.4% (active)	-3.32% (active)	0.969% (active)	-35.9% (active)	16.7%	–
Cn1cc(-c2cc(N)n3nc(-c4cn(C)c5ccc(F)cc45)cc3n2)c2cc(F)ccc21	13.5%	20%	88.5%	23.6%	128%	42.7%	-0.991% (active)	18.5%	66.5%	22.5%	77.5%	5.54% (active)	-36.6% (active)	10%	-92.8% (active)	1.23% (active)	6.56% (active)
O=C(c1ccc(Cl)cc1)C1[C@H](c2ccc(Cl)cc2)[C@@H](c2ccccc2)NC12C(=O)Nc1ccc(Br)cc12 (some centres undefined)	18.2%	38.3%	52.8%	44.6%	101%	35.9%	25.5%	58.2%	28.8%	31.2%	61.4%	34.8%	36.3%	15.8%	13.2%	13.3%	15.3%
CCCCN1C(=O)/C(=c2\sc3n(c2=O)C2C(NN=3)N(CC)C(=O)N2CC)c2cc(Cl)ccc21 (centres undefined)	70.2%	95.6%	92.7%	89.7%	106%	65.3%	71.8%	66.9%	79.4%	75%	85%	6.07% (active)	58.2%	27.5%	56.7%	101%	–
Nc1c(C(=O)c2ccc(Br)cc2)oc2nc(-c3cnccn3)cc(-c3cccs3)c12	99.8%	103%	112%	96.3%	98.6%	97.4%	108%	101%	102%	91.4%	103%	102%	98.8%	77.6%	96.8%	113%	99.8%
N/C(=N\c1nc2c(Br)cccc2s1)C(Br)Br	-16.5% (active)	-18% (active)	8.49% (active)	43.2%	53%	-67.6% (active)	-27.4% (active)	6.83% (active)	6.58% (active)	33.1%	29.2%	-48.2% (active)	-39.2% (active)	-26.3% (active)	-56.1% (active)	3.14% (active)	–
CCN(CC)c1ccc(C=O)c(OCc2cn(CC(=O)Nc3ccc(Cl)cc3)nn2)c1	57.9%	75.3%	91%	70.4%	86.8%	74.7%	83.5%	87.8%	84.2%	59.8%	81.4%	79.8%	85.6%	52.9%	47.3%	86.1%	–
